We go through 7 compounds from PubChem BioAssay (NCI).

Holding throughout (assay): NCI-60 one-dose screen, 48 h (100 = growth as untreated, 0 = no growth, -100 = all killed)
One assay has as its system HCT-15 colon. As to conditions: 10 µM unless noted.
The test system of the next assay is HT29 colon. As to conditions: 10 µM unless noted.
Another assay deals with SNB-75 CNS. As to conditions: 10 µM unless noted.
The next assay deals with SNB-19 CNS. As to conditions: 10 µM unless noted.
The subject of a further assay is U251 CNS. As to conditions: 10 µM unless noted.
A further assay has as its system PC-3 prostate. As to conditions: 10 µM unless noted.
A further assay concerns SK-MEL-5 melanoma. As to conditions: 10 µM unless noted.
For a further assay, the system named is UACC-62 melanoma. As to conditions: 10 µM unless noted.
A further assay has as its system LOX IMVI melanoma. As to conditions: 10 µM unless noted.
A further assay deals with SK-MEL-28 melanoma. As to conditions: 10 µM unless noted.
Another assay relates to SK-MEL-2 melanoma. As to conditions: 10 µM.
The test system of another assay is EKVX NSCLC. As to conditions: 10 µM unless noted.
For a further assay, the system named is SN12C renal. As to conditions: 10 µM unless noted.
The test system of another assay is TK-10 renal. As to conditions: 10 µM unless noted.
The next assay deals with ACHN renal. As to conditions: 10 µM unless noted.
The next assay concerns CAKI-1 renal. As to conditions: 10 µM unless noted.
A further assay concerns CCRF-CEM leukemia. As to conditions: 10 µM unless noted.
In a further assay the test system is MOLT-4 leukemia. As to conditions: 10 µM unless noted.
In another assay the test system is UO-31 renal. As to conditions: 10 µM unless noted.
The next assay relates to A498 renal. As to conditions: 10 µM unless noted.

This is part of a sample that, as a whole, favours compounds with a hit. Of some 83,000 tested, about 20% had one in any assay.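 The endpoint reported here, percent growth, reads 100 for growth as untreated, 0 for no net growth and -100 for all cells dead.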 Values without a mark were called inactive. The source made the active and inactive calls. How the source made its calls: active means growth percent below 10; inactive means the rest.

For `CCCCCCCC(=O)SCC/C=C/[C@@H]1CC(=O)NCc2cccc(n2)C2=N[C@@](C)(CS2)C(=O)N[C@@H](C(C)C)C(=O)N1`, the growth was 75.3% in the assay with HCT-15 colon; -6.83% (active) in the assay on HT29 colon; 24.5% in the assay on SNB-75 CNS; 38.6% with SNB-19 CNS; 13.7% in the assay on U251 CNS; 26.9% in the assay with PC-3 prostate. In addition, the growth was 22.2% with SK-MEL-5 melanoma; 0.721% (active) in the assay on UACC-62 melanoma; -1.52% (active) in the assay with LOX IMVI melanoma; 37.1% with SK-MEL-28 melanoma; 18.1% with SK-MEL-2 melanoma; 51.3% in the assay with EKVX NSCLC. For the same compound, the growth with SN12C renal is 55.7%; with TK-10 renal, 12%; in the assay with ACHN renal, 59.6%; in the assay with CAKI-1 renal, 82.3%; with CCRF-CEM leukemia, 44.9%; with MOLT-4 leukemia it was 17.5%.

With `NS(=O)(=O)c1ccc(CCN2C(=O)/C(=C\c3ccc(Cl)cc3)C=C2c2ccc3ccccc3c2)cc1`, the growth is 94.9% in the assay with HCT-15 colon; 87.9% in the assay with HT29 colon; 78.1% in the assay on SNB-75 CNS; 92.5% with SNB-19 CNS; 85.5% in the assay with U251 CNS; 75.8% in the assay with PC-3 prostate. The growth in the assay with SK-MEL-5 melanoma is 94.8%; in the assay on UACC-62 melanoma it was 71.8%; with LOX IMVI melanoma, 96.1%; with SK-MEL-28 melanoma, 103%; in the assay on SK-MEL-2 melanoma, 106%; in the assay with EKVX NSCLC it was 89.4%. Further, the growth with SN12C renal is 94%; with UO-31 renal it was 78.4%; with TK-10 renal it was 95.5%; in the assay on ACHN renal, 90%; with CCRF-CEM leukemia, 106%; with MOLT-4 leukemia it was 86.3%.

For `COc1cc(OC)c(C(=O)/C=C/c2cc3c(cc2OCc2ccccc2)OC(C)(C)CC3)cc1CC=C(C)C`, the growth was 39.7% in the assay with HCT-15 colon; 57.9% in the assay with HT29 colon; 39.2% with SNB-75 CNS; 80.7% with SNB-19 CNS; 29.7% in the assay with U251 CNS; 25.2% in the assay with PC-3 prostate. For the same compound, the growth in the assay on SK-MEL-5 melanoma was 50.4%; in the assay on UACC-62 melanoma, 38.7%; in the assay with LOX IMVI melanoma, 38.9%; with SK-MEL-28 melanoma, 53.3%; with SK-MEL-2 melanoma, 82.3%; in the assay with EKVX NSCLC, 61.1%. Moreover, the growth in the assay with SN12C renal was 47.6%; with UO-31 renal, 51.4%; in the assay on TK-10 renal it was 81.7%; in the assay on ACHN renal, 68.2%; with A498 renal, 98.9%; with MOLT-4 leukemia it was -0.0389% (active).

With `O=C(N/N=C/c1ccc(Cl)cc1)c1cc(-c2cc3ccccc3o2)nn1-c1ccccc1`, the growth is 93% in the assay on HCT-15 colon; 107% in the assay with HT29 colon; 86.5% with SNB-75 CNS; 94.5% with SNB-19 CNS; 96% with U251 CNS; 89.6% in the assay on PC-3 prostate. Moreover, the growth in the assay with SK-MEL-5 melanoma is 56.3%; in the assay with UACC-62 melanoma it was 83.7%; with LOX IMVI melanoma, 84.7%; in the assay with SK-MEL-28 melanoma it was 99.7%; in the assay with SK-MEL-2 melanoma, 91.2%; in the assay on EKVX NSCLC, 89.6%. The growth in the assay with SN12C renal was 94.9%; in the assay with TK-10 renal, 94.8%; in the assay with ACHN renal, 93.5%; with CAKI-1 renal, 100%; in the assay on CCRF-CEM leukemia it was 95.6%; in the assay with MOLT-4 leukemia, 78%.

On to `Clc1nc(Cl)c2ncn(CC#CCn3cnc4c(Cl)nc(Cl)nc43)c2n1`, for which the growth in the assay on HCT-15 colon was -65.7% (active); in the assay on HT29 colon it was -44.2% (active); in the assay on SNB-75 CNS it was 8.25% (active); with SNB-19 CNS it was 12.2%; with U251 CNS it was -75.8% (active); with PC-3 prostate it was -72.1% (active). The growth in the assay on SK-MEL-5 melanoma was -66.9% (active); in the assay on UACC-62 melanoma, -11.6% (active); in the assay on LOX IMVI melanoma it was -83.4% (active); in the assay on SK-MEL-28 melanoma, -26.1% (active); with SK-MEL-2 melanoma, 65.3%; in the assay with EKVX NSCLC, -39.3% (active). The growth in the assay with SN12C renal is 3.09% (active); in the assay on TK-10 renal, -31.5% (active); in the assay on ACHN renal, -53.3% (active); in the assay with CAKI-1 renal, -96.5% (active); in the assay with CCRF-CEM leukemia, -62.2% (active); in the assay on MOLT-4 leukemia it was 1.03% (active).

As for `[2H]C1([2H])[C@H](C)O[C@H](C)C([2H])([2H])N1c1ccc(NC(=O)c2cccc(-c3ccc(OC(F)(F)F)cc3)c2C)cn1`, the growth with HCT-15 colon was 84.2%; in the assay with HT29 colon, 61.2%; in the assay with SNB-75 CNS it was 72.1%; with SNB-19 CNS it was 65.7%; in the assay on U251 CNS it was 65.3%; with PC-3 prostate, 62.1%. The growth in the assay with SK-MEL-5 melanoma was 53.9%; in the assay on UACC-62 melanoma, 52.8%; with LOX IMVI melanoma, 68.4%; in the assay with SK-MEL-28 melanoma it was 89.2%; with SK-MEL-2 melanoma it was 56.1%; in the assay with EKVX NSCLC, 61.4%. For the same compound, the growth in the assay with SN12C renal was 56.6%; in the assay on UO-31 renal, 54.5%; in the assay on TK-10 renal, 63.6%; in the assay with A498 renal it was 53.9%; with CCRF-CEM leukemia it was 64.3%; with MOLT-4 leukemia, 39.9%.

On to `C=C1C(=O)O[C@H]2[C@H]1CC/C(C=Nc1c(N)cc(C(F)(F)F)cc1C(F)(F)F)=C\CC[C@@]1(C)O[C@@H]21`, for which the growth in the assay on HCT-15 colon was -31.1% (active); in the assay on HT29 colon, -15.2% (active); in the assay with SNB-75 CNS, 48.6%; in the assay on SNB-19 CNS, 36.8%; in the assay with U251 CNS, 8.57% (active); with PC-3 prostate, -12.8% (active). Also, the growth with SK-MEL-5 melanoma was -43.6% (active); in the assay with UACC-62 melanoma, -57.1% (active); with LOX IMVI melanoma, -87.5% (active); in the assay with SK-MEL-28 melanoma it was -17.2% (active); in the assay on SK-MEL-2 melanoma, -39.1% (active); in the assay on EKVX NSCLC, -36.2% (active). Further, the growth was -43.2% (active) in the assay on SN12C renal; -89.8% (active) with UO-31 renal; -41% (active) in the assay on TK-10 renal; -59.3% (active) in the assay on CAKI-1 renal; 34.8% with A498 renal; 4.15% (active) in the assay with CCRF-CEM leukemia. The growth with MOLT-4 leukemia is -13.5% (active).
